# Experimental data: the supplement of paper PMC8728848
# The entries come from a sample that favours the strongest signals as a whole.
# B1: PX14343E-bfa-545-24-545 (Bacteroides fragilis) (protein)
# chain: LDRYPQEELSDGSFWKTPDDANKVVSDLYGYLSTWDQDNDINSDNATMGIKWAAGNVSKGIYDPADQGWSGDYANVRQCNLILSKIDEIPDYPEADKTKALGQVYFFRAYIYFNLIRSFGDVPYIDKPLDLKDMEGITRMPRAEVYEKIMADFDKAIAALPTEWGASDYGRVTKGAAMAMKARAALYYGNWDTAATEAKNVMDLGLYELYDKDNTGKYAELFWEKADGCDEFILVTQFNYPDKTHYLMGWECFPTKGWGGMNPTQSLVDAFEDSEGAPISKSKIYDPTDPFKNRDPRLEVDILHDGEEMYGVTIKVAPLASSGSTGINQHNDATETGYYGQKWLDPSLDPLSDGWNMGKDWVHIRYAEVLLTYAEAKNELQGLDPEAFDAVNQVRRRVGMPELQNTDPSKPTYCATQDDLRQRIRNEWRVEFCLEGGKRMWDIRRWGIAKDVLNAPFEGLKYKIVDNPNDPDKKVDGGKMCILYQGDPIILSGSRYSDNNYLFPVPQSEIDLNPALTQNPGY
# Experiments:
# Assay in all cases: glycan array binding signal (z-score within array); higher = stronger binding
# Settings in all cases: glycan notation: IUPAC condensed, linker removed
# GlcA(b1-3)Gal = molecular target: GlcA(b1-3)Gal
# Procedure, shortened: (§1)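 The binding signal is a Z-score computed within each array. Data were drawn from 3228 arrays in the Consortium for Functional Glycomics database, restricted to those with a known protein sequence. Scores were averaged over arrays of the same protein sequence at different concentrations or buffers, and over linkers, and negative values can be taken as non-binding.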
# [1] = molecular target: GlcA3S(b1-3)Gal(b1-4)GlcNAc(b1-2)Man
# Procedure, shortened: as §1
# [2] = molecular target: GlcNAc(a1-4)Gal(b1-4)GalNAc
# Procedure, shortened: as §1
# [3] = molecular target: GlcNAc(a1-4)Gal(b1-4)GlcNAc(b1-3)Gal(b1-4)[Fuc(a1-3)]GlcNAc(b1-3)Gal(b1-4)[Fuc(a1-3)]GlcNAc
# Procedure, shortened: as §1
# [4] = molecular target: GlcNAc(b1-2)[GlcNAc(b1-4)]Man(a1-3)[GlcNAc(b1-4)][GlcNAc(b1-2)[GlcNAc(b1-6)]Man(a1-6)]Man(b1-4)GlcNAc(b1-4)[Fuc(a1-6)]GlcNAc
# Procedure, shortened: as §1
# GlcNAc(b1-3)Fuc = molecular target: GlcNAc(b1-3)Fuc
# Procedure, shortened: as §1
# [5] = molecular target: GlcNAc(b1-3)Gal(b1-4)GlcNAc(b1-2)[GlcNAc(b1-3)Gal(b1-4)GlcNAc(b1-6)]Man(a1-6)[GlcNAc(b1-3)Gal(b1-4)GlcNAc(b1-2)Man(a1-3)]Man(b1-4)GlcNAc(b1-4)GlcNAc
# Procedure, shortened: as §1
# [6] = molecular target: GlcNAc(b1-3)Gal(b1-4)GlcNAc(b1-3)[GlcNAc(b1-3)Gal(b1-4)GlcNAc(b1-3)]GalNAc
# Procedure, shortened: as §1
# Man(a1-2)Man(a1-3)Man = molecular target: Man(a1-2)Man(a1-3)Man
# Procedure, shortened: as §1
# Neu5Ac(a2-3)Gal = molecular target: Neu5Ac(a2-3)Gal
# Procedure, shortened: as §1
# [7] = molecular target: Neu5Ac(a2-3)Gal(b1-3)GalNAc(b1-4)[Neu5Ac(a2-3)]Gal(b1-4)Glc
# Procedure, shortened: as §1
# [8] = molecular target: Neu5Ac(a2-3)Gal(b1-3)GalNAc(b1-4)[Neu5Ac(a2-8)Neu5Ac(a2-3)]Gal(b1-4)Glc
# Procedure, shortened: as §1
# [9] = molecular target: Neu5Ac(a2-3)Gal(b1-3)[Neu5Ac(a2-6)]GlcNAc(b1-3)[Fuc(a1-3)[Gal(b1-4)]GlcNAc(b1-6)]Gal(b1-4)Glc
# Procedure, shortened: as §1
# [10] = molecular target: Neu5Ac(a2-3)Gal(b1-3)]Neu5Ac(a2-3)Gal(b1-4)]GlcNAc
# Procedure, shortened: as §1
# [11] = molecular target: Neu5Ac(a2-3)Gal(b1-4)GlcNAc(b1-2)Man(a1-3)[GlcNAc(b1-4)][Neu5Ac(a2-3)Gal(b1-4)GlcNAc(b1-2)Man(a1-6)]Man(b1-4)GlcNAc(b1-4)GlcNAc
# Procedure, shortened: as §1
# [12] = molecular target: Neu5Ac(a2-3)Gal(b1-4)GlcNAc(b1-3)[Neu5Ac(a2-3)Gal(b1-4)GlcNAc(b1-6)]GalNAc
# Procedure, shortened: as §1
# [13] = molecular target: Neu5Ac(a2-3)Gal(b1-4)[Fuc(a1-3)]GlcNAc(b1-3)Gal(b1-4)GlcNAc
# Procedure, shortened: as §1
# [14] = molecular target: Neu5Ac(a2-3)Gal(b1-4)[Fuc(a1-3)]GlcNAc(b1-6)[Neu5Ac(a2-3)Gal(b1-3)]GalNAc
# Procedure, shortened: as §1
# Neu5Ac(a2-6)Gal(b1-4)Glc = molecular target: Neu5Ac(a2-6)Gal(b1-4)Glc
# Procedure, shortened: as §1
# [15] = molecular target: Neu5Ac(a2-6)Gal(b1-4)GlcNAc(b1-2)Man
# Procedure, shortened: as §1
# [16] = molecular target: Neu5Ac(a2-6)Gal(b1-4)GlcNAc(b1-2)Man(a1-6)[GlcNAc(b1-2)Man(a1-3)]Man(b1-4)GlcNAc(b1-4)GlcNAc
# Procedure, shortened: as §1
# [17] = molecular target: Neu5Ac(a2-6)Gal(b1-4)GlcNAc(b1-3)Gal(b1-4)GlcNAc
# Procedure, shortened: as §1
# [18] = molecular target: Neu5Ac(a2-6)Gal(b1-4)GlcNAc(b1-3)Gal(b1-4)GlcNAc(b1-3)[Neu5Ac(a2-6)Gal(b1-4)GlcNAc(b1-3)Gal(b1-4)GlcNAc(b1-6)]GalNAc
# Procedure, shortened: as §1
# [19] = molecular target: Neu5Ac(a2-6)Gal(b1-4)GlcNAc(b1-3)[Neu5Ac(a2-6)Gal(b1-4)GlcNAc(b1-6)]GalNAc
# Procedure, shortened: as §1
# [20] = molecular target: Neu5Ac(a2-6)Gal(b1-4)GlcNAc(b1-6)[Gal(b1-3)GlcNAc(b1-3)]Gal(b1-4)Glc
# Procedure, shortened: as §1
# [21] = molecular target: Neu5Ac(a2-6)Gal(b1-4)GlcNAc(b1-6)[Gal(b1-3)]GalNAc
# Procedure, shortened: as §1
# [22] = molecular target: Neu5Ac(a2-8)Neu5Ac(a2-8)Neu5Ac(a2-3)[Gal(b1-3)GalNAc(b1-4)]Gal(b1-4)Glc
# Procedure, shortened: as §1
binder,measurement,setting,value
B1,glycan array binding signal (z-score),GlcA(b1-3)Gal,-0.027
same,glycan array binding signal (z-score),[1],-0.441
same,glycan array binding signal (z-score),[2],0.655
same,glycan array binding signal (z-score),[3],8.96
same,glycan array binding signal (z-score),[4],-0.534
same,glycan array binding signal (z-score),GlcNAc(b1-3)Fuc,-0.635
same,glycan array binding signal (z-score),[5],0.412
same,glycan array binding signal (z-score),[6],-0.23
same,glycan array binding signal (z-score),Man(a1-2)Man(a1-3)Man,-0.688
same,glycan array binding signal (z-score),Neu5Ac(a2-3)Gal,-0.082
same,glycan array binding signal (z-score),[7],-0.236
same,glycan array binding signal (z-score),[8],-0.153
same,glycan array binding signal (z-score),[9],0.395
same,glycan array binding signal (z-score),[10],-1.08
same,glycan array binding signal (z-score),[11],0.058
same,glycan array binding signal (z-score),[12],-0.912
same,glycan array binding signal (z-score),[13],-0.873
same,glycan array binding signal (z-score),[14],0.423
same,glycan array binding signal (z-score),Neu5Ac(a2-6)Gal(b1-4)Glc,-0.096
same,glycan array binding signal (z-score),[15],-0.34
same,glycan array binding signal (z-score),[16],0.074
same,glycan array binding signal (z-score),[17],-0.139
same,glycan array binding signal (z-score),[18],2.92
same,glycan array binding signal (z-score),[19],2.89
same,glycan array binding signal (z-score),[20],-0.484
same,glycan array binding signal (z-score),[21],-0.085
same,glycan array binding signal (z-score),[22],-0.399
